# Assays:
# Assay in all cases: DAPPL (digital affinity profiling via proximity ligation, sequencing); 10 mM Tris-HCl pH 7.5, 50 mM NaCl, 1 mM DTT, 4% glycerol, room temperature, 30 min; GST-TFs on glutathione beads, 16-mer random dsDNA library, 0.1% formaldehyde crosslink after washing; high values mean tight binding
# [1] = target: T1, FEV (Homo sapiens, UniProt Q99581 1-238); conditions: protein: recombinant; tags: N-terminal GST; dsDNA, one strand shown
# T1 sequence: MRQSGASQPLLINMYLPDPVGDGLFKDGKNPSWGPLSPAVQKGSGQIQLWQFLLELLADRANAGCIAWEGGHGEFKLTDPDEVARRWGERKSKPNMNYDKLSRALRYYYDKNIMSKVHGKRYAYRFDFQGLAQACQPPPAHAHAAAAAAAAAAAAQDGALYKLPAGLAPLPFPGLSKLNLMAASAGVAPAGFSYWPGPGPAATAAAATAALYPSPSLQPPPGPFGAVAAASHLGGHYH
# In short: (§1)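 The binding signal reported is, for every hexamer, its read frequency for a factor over its read frequency for the tag-only sample. Reads came from pools of yeast-expressed, GST-fused human transcription factors on glutathione beads, barcoded with DNA and mixed with that sample, which were incubated with 200 nmole of a random double-stranded 16-mer DNA library in Tris/NaCl/DTT/glycerol buffer at room temperature for 30 min. After washing, the pools were crosslinked with 0.1% formaldehyde, proximity-ligated with BsaI/T4 ligase for 1 h at 37 °C, PCR-amplified and sequenced on an Illumina NextSeq500.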
# [2] = target: ETV5 (Homo sapiens, UniProt P41161 1-510); conditions: protein: recombinant; tags: N-terminal GST; dsDNA, one strand shown
# In short: as §1
# [3] = target: HSF1 (Homo sapiens, UniProt Q00613 1-529); conditions: protein: recombinant; tags: N-terminal GST; chain copies: 3; dsDNA, one strand shown
# In short: as §1
# [4] = target: T2, SPIC (Homo sapiens, UniProt Q8N5J4 1-248); conditions: protein: recombinant; tags: N-terminal GST; dsDNA, one strand shown
# T2 sequence: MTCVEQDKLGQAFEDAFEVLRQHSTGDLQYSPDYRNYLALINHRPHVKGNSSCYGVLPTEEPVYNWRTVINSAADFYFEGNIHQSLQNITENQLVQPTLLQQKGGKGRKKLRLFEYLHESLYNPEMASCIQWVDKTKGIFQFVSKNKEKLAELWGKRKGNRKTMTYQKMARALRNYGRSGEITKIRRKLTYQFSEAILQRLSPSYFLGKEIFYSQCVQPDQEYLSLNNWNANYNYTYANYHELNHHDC
# In short: as §1
# [5] = target: ELF4 (Homo sapiens, UniProt Q99607 1-663); conditions: protein: recombinant; tags: N-terminal GST; dsDNA, one strand shown
# In short: as §1
# [6] = target: T3, ELK4 (Homo sapiens, UniProt P28324-2 1-405); conditions: protein: recombinant; tags: N-terminal GST; dsDNA, one strand shown
# T3 sequence: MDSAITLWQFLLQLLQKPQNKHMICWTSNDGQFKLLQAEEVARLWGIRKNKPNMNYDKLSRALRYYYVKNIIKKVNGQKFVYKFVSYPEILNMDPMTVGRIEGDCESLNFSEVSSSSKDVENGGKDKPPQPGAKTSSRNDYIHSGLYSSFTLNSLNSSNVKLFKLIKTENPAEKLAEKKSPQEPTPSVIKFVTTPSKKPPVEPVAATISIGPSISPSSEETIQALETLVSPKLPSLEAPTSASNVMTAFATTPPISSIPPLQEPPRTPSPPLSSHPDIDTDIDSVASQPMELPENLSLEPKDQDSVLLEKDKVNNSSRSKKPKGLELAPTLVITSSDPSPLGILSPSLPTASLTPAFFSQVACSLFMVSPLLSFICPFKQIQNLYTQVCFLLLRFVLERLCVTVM
# In short: as §1
# [7] = target: T4, ETV2 (Homo sapiens, UniProt O00321 1-342); conditions: protein: recombinant; tags: N-terminal GST; dsDNA, one strand shown
# T4 sequence: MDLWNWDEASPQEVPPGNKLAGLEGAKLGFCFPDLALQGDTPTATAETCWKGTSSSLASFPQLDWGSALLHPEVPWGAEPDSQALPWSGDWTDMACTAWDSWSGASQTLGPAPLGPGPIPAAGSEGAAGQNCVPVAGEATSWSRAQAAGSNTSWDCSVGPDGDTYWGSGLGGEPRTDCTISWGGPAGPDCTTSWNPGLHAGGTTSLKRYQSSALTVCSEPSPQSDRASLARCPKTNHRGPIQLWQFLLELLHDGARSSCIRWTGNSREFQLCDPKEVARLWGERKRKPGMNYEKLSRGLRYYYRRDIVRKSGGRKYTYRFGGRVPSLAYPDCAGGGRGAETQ
# In short: as §1
# [8] = target: T5, ELF3 (Homo sapiens, UniProt P78545 1-371); conditions: protein: recombinant; tags: N-terminal GST; dsDNA, one strand shown
# T5 sequence: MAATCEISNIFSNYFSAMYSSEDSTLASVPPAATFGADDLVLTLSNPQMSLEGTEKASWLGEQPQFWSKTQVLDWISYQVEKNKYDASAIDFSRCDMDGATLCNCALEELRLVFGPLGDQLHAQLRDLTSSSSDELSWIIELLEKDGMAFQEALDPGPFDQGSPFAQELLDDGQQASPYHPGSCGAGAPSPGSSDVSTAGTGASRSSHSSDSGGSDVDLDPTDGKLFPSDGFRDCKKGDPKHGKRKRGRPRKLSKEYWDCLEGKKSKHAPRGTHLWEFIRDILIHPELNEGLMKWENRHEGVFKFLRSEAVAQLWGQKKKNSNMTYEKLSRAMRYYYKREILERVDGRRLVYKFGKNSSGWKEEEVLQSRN
# In short: as §1
# [9] = target: CRX (Homo sapiens, UniProt O43186 1-299); conditions: protein: recombinant; tags: N-terminal GST; dsDNA, one strand shown
# In short: as §1
# [10] = target: ETV1 (Homo sapiens, UniProt P50549 1-477); conditions: protein: recombinant; tags: N-terminal GST; dsDNA, one strand shown
# In short: as §1
# [11] = target: T6, ERF (Homo sapiens, UniProt P50548 1-548); conditions: protein: recombinant; tags: N-terminal GST; dsDNA, one strand shown
# T6 sequence: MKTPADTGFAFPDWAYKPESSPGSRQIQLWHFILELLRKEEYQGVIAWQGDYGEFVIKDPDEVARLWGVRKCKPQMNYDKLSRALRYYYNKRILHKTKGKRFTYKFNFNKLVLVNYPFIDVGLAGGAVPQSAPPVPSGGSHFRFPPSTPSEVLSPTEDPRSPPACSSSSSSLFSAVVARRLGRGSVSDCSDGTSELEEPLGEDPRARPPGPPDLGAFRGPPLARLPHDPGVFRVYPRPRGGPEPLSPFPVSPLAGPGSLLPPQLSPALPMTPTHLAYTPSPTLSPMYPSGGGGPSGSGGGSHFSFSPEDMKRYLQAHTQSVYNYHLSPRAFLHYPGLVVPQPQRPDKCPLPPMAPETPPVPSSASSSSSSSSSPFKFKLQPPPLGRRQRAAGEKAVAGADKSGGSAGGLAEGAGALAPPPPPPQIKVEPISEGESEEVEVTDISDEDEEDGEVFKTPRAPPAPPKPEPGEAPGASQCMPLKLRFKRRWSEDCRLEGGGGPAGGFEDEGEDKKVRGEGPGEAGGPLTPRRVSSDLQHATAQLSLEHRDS
# In short: as §1
# [12] = target: T7, ETV3L (Homo sapiens, UniProt Q6ZN32 1-361); conditions: protein: recombinant; tags: N-terminal GST; dsDNA, one strand shown
# T7 sequence: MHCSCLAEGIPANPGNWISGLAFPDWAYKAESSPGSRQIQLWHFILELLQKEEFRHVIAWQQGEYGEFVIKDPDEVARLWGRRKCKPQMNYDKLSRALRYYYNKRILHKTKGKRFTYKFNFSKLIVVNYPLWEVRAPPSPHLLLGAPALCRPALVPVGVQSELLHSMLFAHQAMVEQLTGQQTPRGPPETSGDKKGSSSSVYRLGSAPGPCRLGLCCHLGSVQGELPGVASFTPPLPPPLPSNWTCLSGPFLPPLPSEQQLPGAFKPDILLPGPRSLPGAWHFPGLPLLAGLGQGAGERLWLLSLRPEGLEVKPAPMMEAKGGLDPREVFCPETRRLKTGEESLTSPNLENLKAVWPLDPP
# In short: as §1
# [13] = target: T8, ETS2 (Homo sapiens, UniProt P15036 1-469); conditions: protein: recombinant; tags: N-terminal GST; dsDNA, one strand shown
# T8 sequence: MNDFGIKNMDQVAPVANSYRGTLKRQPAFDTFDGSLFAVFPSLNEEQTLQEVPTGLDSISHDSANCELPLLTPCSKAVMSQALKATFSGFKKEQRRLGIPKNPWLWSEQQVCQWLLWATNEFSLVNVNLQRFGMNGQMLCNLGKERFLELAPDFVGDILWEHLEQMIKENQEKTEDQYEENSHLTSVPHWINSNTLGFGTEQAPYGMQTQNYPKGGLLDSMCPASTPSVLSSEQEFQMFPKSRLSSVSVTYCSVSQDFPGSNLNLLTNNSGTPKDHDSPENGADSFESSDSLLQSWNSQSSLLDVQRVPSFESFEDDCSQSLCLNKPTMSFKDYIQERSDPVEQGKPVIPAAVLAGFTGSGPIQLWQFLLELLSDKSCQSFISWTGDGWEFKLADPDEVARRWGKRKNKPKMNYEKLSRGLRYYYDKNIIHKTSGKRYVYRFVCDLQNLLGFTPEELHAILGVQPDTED
# In short: as §1
# [14] = target: T9, SPDEF (Homo sapiens, UniProt O95238 1-335); conditions: protein: recombinant; tags: N-terminal GST; dsDNA, one strand shown
# T9 sequence: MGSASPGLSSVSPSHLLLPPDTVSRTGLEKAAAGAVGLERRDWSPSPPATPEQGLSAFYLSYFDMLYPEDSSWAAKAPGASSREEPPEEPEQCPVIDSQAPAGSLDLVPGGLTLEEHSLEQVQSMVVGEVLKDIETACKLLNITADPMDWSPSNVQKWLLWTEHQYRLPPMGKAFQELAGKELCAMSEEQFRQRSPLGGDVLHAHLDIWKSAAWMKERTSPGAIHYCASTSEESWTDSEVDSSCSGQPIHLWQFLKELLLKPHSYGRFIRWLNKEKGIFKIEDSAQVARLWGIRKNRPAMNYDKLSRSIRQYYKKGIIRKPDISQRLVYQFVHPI
# In short: as §1
# [15] = target: T10, ETV7 (Homo sapiens, UniProt Q9Y603 1-341); conditions: protein: recombinant; tags: N-terminal GST; dsDNA, one strand shown
# T10 sequence: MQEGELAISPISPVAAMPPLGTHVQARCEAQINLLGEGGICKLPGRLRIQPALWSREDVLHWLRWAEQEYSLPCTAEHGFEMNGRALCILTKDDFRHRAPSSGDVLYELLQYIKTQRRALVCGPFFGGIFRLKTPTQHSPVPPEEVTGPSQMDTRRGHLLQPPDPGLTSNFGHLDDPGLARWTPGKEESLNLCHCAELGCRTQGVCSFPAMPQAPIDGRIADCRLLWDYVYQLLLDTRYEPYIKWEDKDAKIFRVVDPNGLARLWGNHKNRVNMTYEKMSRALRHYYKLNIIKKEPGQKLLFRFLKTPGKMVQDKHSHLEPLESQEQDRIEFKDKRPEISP
# In short: as §1
# [16] = target: T11, ELF5 (Homo sapiens, UniProt Q9UKW6-2 1-255); conditions: protein: recombinant; tags: N-terminal GST; dsDNA, one strand shown
# T11 sequence: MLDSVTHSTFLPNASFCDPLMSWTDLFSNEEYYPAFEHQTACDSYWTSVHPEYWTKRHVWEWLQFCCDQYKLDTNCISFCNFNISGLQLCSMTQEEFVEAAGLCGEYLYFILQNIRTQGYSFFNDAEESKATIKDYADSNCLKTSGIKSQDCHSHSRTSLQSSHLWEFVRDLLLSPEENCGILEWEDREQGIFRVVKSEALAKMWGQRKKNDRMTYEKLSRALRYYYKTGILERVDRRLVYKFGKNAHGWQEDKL
# In short: as §1
# [17] = target: T12, ETV3 (Homo sapiens, UniProt P41162-2 1-143); conditions: protein: recombinant; tags: N-terminal GST; dsDNA, one strand shown
# T12 sequence: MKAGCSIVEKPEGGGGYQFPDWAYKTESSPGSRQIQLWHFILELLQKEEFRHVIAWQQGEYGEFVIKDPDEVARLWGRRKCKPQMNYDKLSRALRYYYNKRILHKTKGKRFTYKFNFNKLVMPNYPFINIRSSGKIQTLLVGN
# In short: as §1
# [18] = target: ETV6 (Homo sapiens, UniProt P41212 1-452); conditions: protein: recombinant; tags: N-terminal GST; dsDNA, one strand shown
# In short: as §1
# Chain of HSF1 (Q00613 whole entry): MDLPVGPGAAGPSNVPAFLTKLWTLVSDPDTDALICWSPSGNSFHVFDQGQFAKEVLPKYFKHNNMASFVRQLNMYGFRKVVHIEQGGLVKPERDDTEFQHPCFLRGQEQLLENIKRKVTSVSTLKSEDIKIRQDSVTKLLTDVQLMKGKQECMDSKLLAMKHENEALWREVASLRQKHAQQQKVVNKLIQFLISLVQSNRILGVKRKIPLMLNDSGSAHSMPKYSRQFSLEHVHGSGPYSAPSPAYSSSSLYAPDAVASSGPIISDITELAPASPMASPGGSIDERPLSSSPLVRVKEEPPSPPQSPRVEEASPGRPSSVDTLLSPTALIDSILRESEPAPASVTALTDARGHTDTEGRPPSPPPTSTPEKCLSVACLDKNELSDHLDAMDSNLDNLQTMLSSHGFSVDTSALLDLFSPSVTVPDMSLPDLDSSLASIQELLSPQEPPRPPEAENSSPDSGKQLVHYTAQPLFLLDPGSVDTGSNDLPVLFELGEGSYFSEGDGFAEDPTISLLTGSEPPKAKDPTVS
# Chain of CRX (O43186 whole entry): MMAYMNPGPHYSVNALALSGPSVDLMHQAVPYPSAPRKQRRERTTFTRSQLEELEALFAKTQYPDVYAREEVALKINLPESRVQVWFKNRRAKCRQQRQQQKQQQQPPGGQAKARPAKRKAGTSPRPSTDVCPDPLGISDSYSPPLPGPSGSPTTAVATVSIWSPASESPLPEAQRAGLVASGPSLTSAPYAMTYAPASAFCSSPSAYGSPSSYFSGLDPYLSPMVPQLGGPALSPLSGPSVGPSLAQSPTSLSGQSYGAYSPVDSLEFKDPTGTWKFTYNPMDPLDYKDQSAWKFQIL
# Chain of ETV6 (P41212 whole entry): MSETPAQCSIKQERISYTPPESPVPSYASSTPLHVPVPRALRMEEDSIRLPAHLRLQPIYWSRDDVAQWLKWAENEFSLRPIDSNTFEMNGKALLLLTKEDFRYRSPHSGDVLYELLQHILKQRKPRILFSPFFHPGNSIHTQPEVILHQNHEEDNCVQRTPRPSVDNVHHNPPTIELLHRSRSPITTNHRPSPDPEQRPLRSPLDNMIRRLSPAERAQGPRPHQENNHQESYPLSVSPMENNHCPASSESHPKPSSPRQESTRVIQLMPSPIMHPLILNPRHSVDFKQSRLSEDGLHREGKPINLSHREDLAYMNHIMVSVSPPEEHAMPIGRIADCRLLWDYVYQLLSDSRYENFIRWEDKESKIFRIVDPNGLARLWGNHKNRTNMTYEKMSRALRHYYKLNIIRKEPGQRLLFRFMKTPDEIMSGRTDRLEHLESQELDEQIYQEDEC
# Chain of ETV5 (P41161 whole entry): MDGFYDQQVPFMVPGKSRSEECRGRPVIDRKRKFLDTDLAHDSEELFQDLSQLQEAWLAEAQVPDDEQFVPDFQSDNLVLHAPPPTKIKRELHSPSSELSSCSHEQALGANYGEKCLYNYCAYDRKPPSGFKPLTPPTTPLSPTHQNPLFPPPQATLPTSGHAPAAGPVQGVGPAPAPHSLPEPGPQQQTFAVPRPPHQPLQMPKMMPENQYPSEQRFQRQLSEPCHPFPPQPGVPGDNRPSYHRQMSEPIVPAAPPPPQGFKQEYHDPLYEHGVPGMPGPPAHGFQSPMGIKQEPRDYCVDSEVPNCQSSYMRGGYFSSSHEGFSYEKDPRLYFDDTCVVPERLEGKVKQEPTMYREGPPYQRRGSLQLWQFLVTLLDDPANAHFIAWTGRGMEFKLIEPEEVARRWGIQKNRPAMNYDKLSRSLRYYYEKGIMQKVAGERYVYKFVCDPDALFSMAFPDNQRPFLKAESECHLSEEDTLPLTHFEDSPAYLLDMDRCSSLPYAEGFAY
# Chain of ELF4 (Q99607 whole entry): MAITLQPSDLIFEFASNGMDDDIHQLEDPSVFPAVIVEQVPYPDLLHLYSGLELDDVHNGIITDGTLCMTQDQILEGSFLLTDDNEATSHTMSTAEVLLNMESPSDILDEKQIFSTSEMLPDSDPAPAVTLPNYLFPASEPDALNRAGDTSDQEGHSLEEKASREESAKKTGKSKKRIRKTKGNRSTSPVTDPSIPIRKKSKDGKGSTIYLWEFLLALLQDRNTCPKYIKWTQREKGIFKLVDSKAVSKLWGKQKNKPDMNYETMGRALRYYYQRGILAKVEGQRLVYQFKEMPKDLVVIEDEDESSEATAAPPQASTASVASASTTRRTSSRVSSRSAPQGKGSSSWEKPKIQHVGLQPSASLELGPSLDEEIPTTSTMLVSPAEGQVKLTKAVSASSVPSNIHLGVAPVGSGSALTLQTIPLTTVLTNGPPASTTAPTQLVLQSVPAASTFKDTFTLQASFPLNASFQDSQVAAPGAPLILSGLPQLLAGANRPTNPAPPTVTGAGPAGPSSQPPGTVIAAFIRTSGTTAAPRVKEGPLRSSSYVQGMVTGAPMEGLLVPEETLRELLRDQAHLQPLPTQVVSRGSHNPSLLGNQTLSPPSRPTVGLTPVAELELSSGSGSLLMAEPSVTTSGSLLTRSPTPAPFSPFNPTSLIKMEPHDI
# Chain of ETV1 (P50549 whole entry): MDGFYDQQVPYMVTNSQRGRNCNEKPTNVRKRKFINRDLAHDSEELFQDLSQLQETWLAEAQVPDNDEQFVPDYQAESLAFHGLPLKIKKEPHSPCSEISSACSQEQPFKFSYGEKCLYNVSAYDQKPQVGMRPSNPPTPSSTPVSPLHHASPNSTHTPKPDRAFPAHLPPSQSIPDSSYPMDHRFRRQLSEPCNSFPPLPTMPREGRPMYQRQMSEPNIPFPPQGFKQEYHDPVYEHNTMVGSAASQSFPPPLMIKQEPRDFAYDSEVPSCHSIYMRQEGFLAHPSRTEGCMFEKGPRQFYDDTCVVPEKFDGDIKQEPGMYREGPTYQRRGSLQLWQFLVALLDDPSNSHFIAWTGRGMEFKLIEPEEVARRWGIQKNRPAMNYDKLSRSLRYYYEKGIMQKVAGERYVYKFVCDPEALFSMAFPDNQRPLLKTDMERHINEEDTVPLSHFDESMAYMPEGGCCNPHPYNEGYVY
sequence,measurement,setting,value
AAATGT,binding signal,[1],"1.27 fold enrichment (6-mer frequency, TF over GST control)"
same,binding signal,[2],"1.28 fold enrichment (6-mer frequency, TF over GST control)"
same,binding signal,[3],"1.19 fold enrichment (6-mer frequency, TF over GST control)"
same,binding signal,[4],"1.25 fold enrichment (6-mer frequency, TF over GST control)"
same,binding signal,[5],"1.27 fold enrichment (6-mer frequency, TF over GST control)"
same,binding signal,[6],"1.4 fold enrichment (6-mer frequency, TF over GST control)"
same,binding signal,[7],"1.36 fold enrichment (6-mer frequency, TF over GST control)"
same,binding signal,[8],"1.54 fold enrichment (6-mer frequency, TF over GST control)"
same,binding signal,[9],"1.04 fold enrichment (6-mer frequency, TF over GST control)"
same,binding signal,[10],"1.39 fold enrichment (6-mer frequency, TF over GST control)"
same,binding signal,[11],"1.27 fold enrichment (6-mer frequency, TF over GST control)"
same,binding signal,[12],"1.33 fold enrichment (6-mer frequency, TF over GST control)"
same,binding signal,[13],"1.44 fold enrichment (6-mer frequency, TF over GST control)"
same,binding signal,[14],"1.27 fold enrichment (6-mer frequency, TF over GST control)"
same,binding signal,[15],"1.27 fold enrichment (6-mer frequency, TF over GST control)"
same,binding signal,[16],"1.48 fold enrichment (6-mer frequency, TF over GST control)"
same,binding signal,[17],"1.3 fold enrichment (6-mer frequency, TF over GST control)"
same,binding signal,[18],"1.31 fold enrichment (6-mer frequency, TF over GST control)"

# — PMC7862700, “An all-to-all approach to the identification of sequence-specific readers for epigenetic DNA modifications on cytosine”
